Assay outcomes deposited in PubChem by National Center for Advancing Translational Sciences (NCATS).
The list is not random: actives were taken first. Their share in the collection is about 9.4%.
ELG1 genotoxic – inducers of genotoxicity in HEK293T ELG1-luciferase cells | HEK293T ELG1-luciferase reporter, luminescence, 16 h | Potency, µM (highest dose often 46 µM), without a hit: top-dose activity change, positive = activation, most hits filed as activators | 330,000 compounds, 1.3% hits | AID 504466; also: % of control where 0% means no effect; nearly all actives have a fitted effect of over 60% in size
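HEK293T cells expressing luciferase-tagged ELG1 were exposed to compound or DMSO vehicle for 16 hr at 37 °C and 5% CO2. Luciferase activity was then measured with ONE-Glo after 30 min at room temperature.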
SMN2 splice enh – increases expression of the SMN2 splice variant | HEK293 SMN2-luciferase splicing reporter, luminescence, 30-36 h | Potency, µM (highest dose often 46.1 µM), for the others: at the highest dose activity change, positive = activation, most hits filed as activators | 210,000 compounds, 2.8% hits | AID 1458; also: % of control where 0% means no effect; nearly all actives have a fitted effect of over 55% in size
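HEK293 cells carry an SMN2 […]–luciferase reporter in which exon 7 inclusion puts luciferase in frame. Cells were plated 10-12 h before compound addition, then incubated 30-36 h at 37C. ONE-Glo luminescence was read; sodium butyrate at 4.5 mM final served as control.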
ELG1 DNA repair – ELG1-dependent DNA repair inhibition; HEK293T ELG1-luciferase reporter, luminescence, 16 h; DNA damage induced by 5-fluorouridine; Potency, µM (doses to about 46.1 µM), inactives show at the highest dose activity change, negative = inhibition, hits mostly inhibitors; 330,000 compounds, 2.3% hits; also: % is scaled to controls: 0 for no effect and ±100 for the full control effect; nearly all actives have a fitted effect of over 55% in size
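DMSO vehicle served as the neutral condition. Each well held 2,000 cells given 5-fluorouridine plus compound; after 16 hr at 37 °C/5% CO2, ONE-Glo was added and luciferase measured 30 min later.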
FLuc counter – counter-screen for miR-21 project: firefly luciferase inhibitors or activators | Potency, µM (series often up to 57.5 µM), without a hit: top-dose activity change, negative = inhibition, most hits filed as inhibitors | 360,000 compounds, 6.9% hits | purified FLuc, Km substrates, luminescence inhibition;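 also: plate controls were vehicle for no effect and reference inhibitor for full effect; nearly all actives have a fitted effect of over 55% in size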
Target sequence (P08659 whole entry, looked up): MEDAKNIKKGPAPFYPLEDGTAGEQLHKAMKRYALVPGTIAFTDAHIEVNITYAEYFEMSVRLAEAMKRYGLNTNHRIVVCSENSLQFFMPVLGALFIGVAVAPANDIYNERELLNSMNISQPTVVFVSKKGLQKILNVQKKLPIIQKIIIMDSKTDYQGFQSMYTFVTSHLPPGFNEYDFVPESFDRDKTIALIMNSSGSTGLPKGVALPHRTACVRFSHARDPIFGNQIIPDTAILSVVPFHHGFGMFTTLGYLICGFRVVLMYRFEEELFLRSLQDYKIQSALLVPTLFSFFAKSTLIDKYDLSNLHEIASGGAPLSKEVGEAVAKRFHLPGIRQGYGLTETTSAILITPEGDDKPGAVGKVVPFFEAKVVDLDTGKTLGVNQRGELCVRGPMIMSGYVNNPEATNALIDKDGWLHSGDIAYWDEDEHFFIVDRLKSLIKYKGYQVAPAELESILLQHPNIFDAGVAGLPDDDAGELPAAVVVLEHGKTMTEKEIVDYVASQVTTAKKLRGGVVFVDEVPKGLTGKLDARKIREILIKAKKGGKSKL
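Purified P. pyralis luciferase, 10 nM final, with Km-level 10 uM D-luciferin and 10 uM ATP in 50 mM Tris acetate pH 7.5, 10 mM Mg acetate, 0.01% Tween-20, 0.05% BSA; 6-point qHTS titration about 60 µM downward; luminescence read.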
Rab9 promoter act – activates the Rab9 promoter. Huh7 Rab9 promoter-luciferase reporter, luminescence, 24 h. Potency, µM (doses to about 9.22 µM), without a hit: top-dose activation, negative = inhibition, hits mostly activators. 320,000 compounds, 2.8% hits; also: % of control where 0% means no effect; nearly all actives have a fitted effect of over 60% in size
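Rab9 promoter-driven luciferase in stably transfected Huh7 cells; 1500 cells/well rested 2 h, exposed to compound in DMSO for 24 h at 37 °C, 5% CO2. Luminescence read 10 min after adding luciferase reagent at ambient temperature.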
NPC1 prom act – activators of NPC1 promoter; Potency, µM (series often up to 9.22 µM), for inactives: top-dose activation, actives largely listed as activators; Huh7 NPC1 promoter luciferase reporter, 24 h; 320,000 compounds, 2.4% hits; AID 485313; also: % of control where 0% means no effect; nearly all actives have a fitted effect of over 60% in size
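Huh7 cells stably carrying NPC1 promoter–luciferase, plated in Opti-MEM with 10% FBS for 2 h, were exposed to compound in DMSO for 24 h at 37 °C; luciferase reagent was added for 10 min and luminescence read.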
* = called active by the depositor. Calls follow the shape of the dose curve; as a rule, active = well fitted curve in the direction sought with a large enough effect; inconclusive = small, poorly fitted or top-dose-only effect, or another doubt; inactive = no such curve, though single readings can be large; an effect the other way counts as inactive or inconclusive. Potency is read from the fitted curve at half-maximal effect.

How did Cc1c(Cl)c([N+](=O)[O-])nn1Cc1ccc(C(=O)N/N=C\c2cccc(Br)c2)o1 do in these assays?
ELG1 genotoxic: -8%; SMN2 splice enh: 10%; ELG1 DNA repair: inconclusive; FLuc counter: 7.6µM*; Rab9 promoter act: -4%; NPC1 prom act: 1%

How did C/C(=N\NC(=O)c1ccn(C)n1)c1ccco1 do in these assays?
ELG1 genotoxic: 16µM*; ELG1 DNA repair: inconclusive; FLuc counter: 17µM*; Rab9 promoter act: 2.5µM*; NPC1 prom act: inconclusive

What do the screens show for `COc1ccc(O)c(C(=O)c2cnn(-c3ccccc3)c2)c1`?
ELG1 genotoxic: inconclusive; ELG1 DNA repair: inconclusive; FLuc counter: inconclusive; Rab9 promoter act: inconclusive; NPC1 prom act: 19%

What do the screens show for `CC1CCCC(C)N1CCCNC(=O)c1ccc2nc(N3CCOCC3)sc2c1` (stereo unspecified)?
ELG1 genotoxic: 10%; ELG1 DNA repair: 15%; FLuc counter: 6%; Rab9 promoter act: -1%; NPC1 prom act: 0%

How did Cc1ccc(-c2ccc(C(=O)O)[nH]2)cc1 do in these assays?
ELG1 genotoxic: 15%; SMN2 splice enh: -7%; ELG1 DNA repair: inconclusive; FLuc counter: 19µM*; Rab9 promoter act: 0%; NPC1 prom act: 0%

Results for CC(=O)c1ccccc1OCC(O)CN1CCN(CCN2C(=O)c3cccc4cccc(c34)C2=O)CC1 (stereo unspecified) ?
ELG1 genotoxic: -15%; SMN2 splice enh: -33%; ELG1 DNA repair: inconclusive; FLuc counter: -1%; Rab9 promoter act: 1%; NPC1 prom act: -1%

What do the screens show for `O=C(O)COc1ccccc1/C=N/NC(=O)COc1ccc(-c2ccccc2)cc1`?
ELG1 genotoxic: -3%; ELG1 DNA repair: 4%; FLuc counter: 4.8µM*; Rab9 promoter act: -5%; NPC1 prom act: -3%

What do the screens show for `COc1ccc(N2CCN(C(=O)c3nn(-c4ccc(C)cc4)c(=O)n(C)c3=O)CC2)cc1`?
FLuc counter: -2%

How did COc1ccc(C(=O)Nc2cccc(-c3ccc(N4CCOCC4)nn3)c2)cc1OC do in these assays?
ELG1 genotoxic: 10%; ELG1 DNA repair: inconclusive; FLuc counter: 0.76µM*; Rab9 promoter act: 2.8µM*; NPC1 prom act: inconclusive

Results for O=C(NCc1ccccc1Cl)c1ccc2c(c1)N(Cc1ccccc1)C(=O)CS2 ?
FLuc counter: -1%

How did Cc1ccccc1-c1cc2nc(C)c(C)c(=O)n2[nH]1 do in these assays?
ELG1 genotoxic: inconclusive; ELG1 DNA repair: inconclusive; FLuc counter: 19µM*; Rab9 promoter act: inconclusive; NPC1 prom act: inconclusive

How did CSc1ccccc1OCc1cc(C(=O)NCc2cccc(C)n2)no1 do in these assays?
ELG1 genotoxic: inconclusive; ELG1 DNA repair: inconclusive; FLuc counter: 12µM*; Rab9 promoter act: 4µM*; NPC1 prom act: 2.8µM*

What do the screens show for `COc1ccc(CNC(=O)C(=O)Nc2c3c(nn2-c2ccccc2)CSC3)cc1`?
FLuc counter: -10%

What do the screens show for `CC(C)(C)C(=O)OC/C(N)=N/OC(=O)c1ccc(Cl)c(Cl)c1`?
ELG1 genotoxic: -3%; ELG1 DNA repair: -10%; FLuc counter: inconclusive; Rab9 promoter act: 0%; NPC1 prom act: 0%

What do the screens show for `O=C(Nc1ccc(-c2cn3ccsc3n2)cc1)c1ccc(F)c(S(=O)(=O)N2CCOCC2)c1`?
ELG1 genotoxic: -54%; SMN2 splice enh: -71%; ELG1 DNA repair: 16µM*; FLuc counter: -14%; Rab9 promoter act: 1%; NPC1 prom act: 0%

Results for CCCCNc1nc(Oc2ccc(=O)n(-c3ccccc3)n2)nc(N(C)C)n1 ?
SMN2 splice enh: -11%; FLuc counter: -10%

What do the screens show for `O=C1c2cccc3cccc(c23)C(=O)N1CCN1CCN(CC(O)COc2ccc3ccccc3c2)CC1` (stereo unspecified)?
ELG1 genotoxic: -3%; SMN2 splice enh: -32%; ELG1 DNA repair: 9.2µM*; FLuc counter: 2%; Rab9 promoter act: 2%; NPC1 prom act: -4%
